From the supplement of paper PMC3545927
Some of the results follow. The hit rate among all sequences tested is not known here.

Biological target: furin, P09958
Assay: furin cleavage Z-score vs untreated control; higher = more cleavage, active = 3.5 or more, inactive = 1 or less, 8 variable residues between constant flanks
Method in brief: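 In 50 mM HEPES pH 7.5 with CaCl2 and NaCl, purified furin was incubated with bead-anchored 8-mer peptide–cDNA fusions at 1:10 enzyme:substrate in 0.01 ml. Incubation times were 7.5, 15 and 30 min. DNA set free by cleavage was adapter-tagged by PCR and sequenced, with read counts taken as abundance. Log counts relative to furin-free reactions, after lowess adjustment and median absolute deviation scaling, form the cleavage Z-score.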

furin, P09958, sequence (P09958 whole entry): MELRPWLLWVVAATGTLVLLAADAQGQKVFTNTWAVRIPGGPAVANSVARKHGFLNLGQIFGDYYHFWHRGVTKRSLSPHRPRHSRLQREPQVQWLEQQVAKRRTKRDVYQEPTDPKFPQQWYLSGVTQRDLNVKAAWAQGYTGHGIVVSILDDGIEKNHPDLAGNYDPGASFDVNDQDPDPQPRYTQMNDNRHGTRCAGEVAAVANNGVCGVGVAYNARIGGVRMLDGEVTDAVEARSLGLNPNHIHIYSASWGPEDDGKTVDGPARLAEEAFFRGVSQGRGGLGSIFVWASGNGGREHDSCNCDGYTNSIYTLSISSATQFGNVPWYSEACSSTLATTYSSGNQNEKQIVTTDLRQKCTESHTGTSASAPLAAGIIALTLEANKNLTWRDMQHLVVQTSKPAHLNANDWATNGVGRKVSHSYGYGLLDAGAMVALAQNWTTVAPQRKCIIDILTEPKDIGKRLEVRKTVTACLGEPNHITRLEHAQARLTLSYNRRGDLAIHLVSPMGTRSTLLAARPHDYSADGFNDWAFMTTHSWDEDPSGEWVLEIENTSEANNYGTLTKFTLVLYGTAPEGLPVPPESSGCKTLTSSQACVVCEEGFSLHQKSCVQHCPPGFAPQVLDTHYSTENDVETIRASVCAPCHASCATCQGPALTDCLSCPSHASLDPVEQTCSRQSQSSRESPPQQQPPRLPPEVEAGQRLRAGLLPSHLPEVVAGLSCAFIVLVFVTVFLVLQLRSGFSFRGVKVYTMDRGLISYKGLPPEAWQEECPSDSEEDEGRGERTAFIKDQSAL

| Sequence | furin cleavage Z-score (7.5 min) | furin cleavage Z-score (15 min) | furin cleavage Z-score (30 min) |
| --- | --- | --- | --- |
| CAVTKYIMTCAGNASASA [HC981] | -0.549 (inactive) | -0.794 (inactive) | 0.2 (inactive) |
| CAEVPCHHPSAGNASASA [HC2375] | 0.748 (inactive) | 1.23 | 0.223 (inactive) |
| CAAPNYTFALAGNASASA [HC1198] | -1.92 (inactive) | -0.299 (inactive) | -0.368 (inactive) |
| CAGDPPQPEYAGNASASA [HC1546] | -0.406 (inactive) | -0.628 (inactive) | 0.347 (inactive) |
| CARVRRLFCRAGNASASA [FS-2245] | 0.941 (inactive) | 1.51 | 0.361 (inactive) |
| CARVRRAGQGAGNASASA [FS-2106] | 3.76 (active) | 5.43 (active) | 4.94 (active) |
| CASVSHARPRAGNASASA [HC1652] | 0.173 (inactive) | -1.3 (inactive) | -0.282 (inactive) |
| CARVRRQIHAAGNASASA [FS-2319] | 8.32 (active) | 8.68 (active) | 7.57 (active) |
| CARVRRAIPRAGNASASA [FS-3123] | 5.13 (active) | 4.64 (active) | 6.32 (active) |
| CARVRKDGGGAGNASASA [FS-2842] | -0.741 (inactive) | 1.03 | -1.03 (inactive) |
| CARVRRAATPAGNASASA [FS-2621] | 11.8 (active) | 12.6 (active) | 10.3 (active) |
| CARCWVAMTPAGNASASA [HC279] | -1.59 (inactive) | 1.01 | -0.0231 (inactive) |
| CAMEEFSQHLAGNASASA [HC6] | -0.132 (inactive) | -1.04 (inactive) | -0.188 (inactive) |
| CAADTVDGAGAGNASASA [CS9] | 0.142 (inactive) | -1.09 (inactive) | -0.572 (inactive) |
| CADEECSQHLAGNASASA [HC1671] | 0.117 (inactive) | 0.56 (inactive) | -0.0902 (inactive) |
| CAEAVTSTWVAGNASASA [HC2163] | 1.01 | -0.993 (inactive) | -0.235 (inactive) |
| CAYTPCSGSWAGNASASA [HC1829] | -0.863 (inactive) | -0.615 (inactive) | -0.179 (inactive) |
| CAEVHTSTWVAGNASASA [HC2195] | 0.614 (inactive) | -0.225 (inactive) | 1.53 |
| CARPPRPAQGAGNASASA [FS-2057] | -0.496 (inactive) | -0.739 (inactive) | -0.973 (inactive) |
| CARVRREDTPAGNASASA [FS-3125] | 7.61 (active) | 7.5 (active) | 6.22 (active) |
| CARFKRWKAEAGNASASA [FS-1853] | 3.27 | 4.72 (active) | 6.24 (active) |
| CAAGRRSEAEAGNASASA [FS-1877] | -2 (inactive) | -1.75 (inactive) | -0.59 (inactive) |

| Sequence | furin cleavage Z-score (7.5 min) | furin cleavage Z-score (15 min) | furin cleavage Z-score (30 min) |
| --- | --- | --- | --- |
| CARWGRSAQGAGNASASA [FS-3130] | 4.05 (active) | 4 (active) | 4.18 (active) |
| CARFKKFATEAGNASASA [FS-1700] | 0.401 (inactive) | 0.983 (inactive) | -0.463 (inactive) |
| CADPSHITAEAGNASASA [HC1249] | -0.448 (inactive) | -0.687 (inactive) | -1.36 (inactive) |
| CAAFKIMSGEAGNASASA [HC1093] | -0.371 (inactive) | -0.656 (inactive) | -1.3 (inactive) |
| CARPDRSSQGAGNASASA [FS-3016] | -1.72 (inactive) | -1.8 (inactive) | -1.46 (inactive) |
| CARVRRSTAEAGNASASA [FS-2388] | 12.5 (active) | 12.2 (active) | 8.54 (active) |
| CAFTAGYSGGAGNASASA [HC1646] | -0.828 (inactive) | -0.656 (inactive) | -0.88 (inactive) |
| CAESPCHRPSAGNASASA [HC2337] | 1.16 | 0.888 (inactive) | -0.202 (inactive) |
| CATTPCSGSYAGNASASA [HC1929] | -0.34 (inactive) | -0.574 (inactive) | 0.025 (inactive) |
| CASTICSAHLAGNASASA [HC2504] | 1.31 | -0.501 (inactive) | 1.12 |
| CAVPGAVYTFAGNASASA [HC552] | -0.518 (inactive) | 0.509 (inactive) | -0.772 (inactive) |
| CARVRRAAQGAGNASASA [FS-2105] | 8.98 (active) | 8.61 (active) | 7.68 (active) |
| CARSCRAAQAAGNASASA [FS-3076] | 0.547 (inactive) | 1.19 | 1.76 |
| CARVRRQLDRAGNASASA [FS-3174] | 10.3 (active) | 12.6 (active) | 9.92 (active) |
| CARALRSLDLAGNASASA [FS-2325] | 3.52 (active) | 2.8 | 4.65 (active) |
| CARALRSSGTAGNASASA [FS-1944] | -0.0204 (inactive) | -0.353 (inactive) | 0.495 (inactive) |
| CAPAAYAAQGAGNASASA [HC781] | 0.244 (inactive) | 1.54 | 0.00948 (inactive) |
| CARTDRSSDRAGNASASA [FS-1796] | -0.725 (inactive) | -1.9 (inactive) | -1.59 (inactive) |
| CARALRSVSRAGNASASA [FS-2641] | -0.658 (inactive) | -0.337 (inactive) | 0.074 (inactive) |
| CARVRRAAQAAGNASASA [FS-2535] | 8.23 (active) | 7.6 (active) | 6.83 (active) |
| CATTPCSGKWAGNASASA [HC1914] | -1.59 (inactive) | 1.19 | -1.38 (inactive) |
